# High-throughput results from PubChem BioAssay.
# Shn3 inh set2 = Schnurri-3 reporter inhibition in Clone20 osteoblasts | Clone20 osteoblast Shn3 3'UTR firefly luciferase, 24 h | inhibition, % at 12.5 µM | 360,000 tested, 0.52% active | AID 588674;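 active means mean inhibition of at least 75% with every replicate also reaching 75%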;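 further: 0% = median of neutral control wells and 100% = pilot-screen positive control compound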
# PAX8 reporter = lowers PAX8-driven luciferase in RMG-I cells | AID 652154 | inhibition, % at 12.6 µM | 360,000 tested, 1.2% active | RMG-I TPO-luciferase reporter, SteadyGlo, 24 h;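 active means mean replicate inhibition at least 60% with every replicate also reaching 60%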;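 further: luciferase light reporting Pax8 driven TPO promoter activity; plate controls were median of neutral control wells for no effect and mitoxantrone controls for full effect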
# LMP1 NFkB inh = reduces LMP1-driven NF-kappaB luciferase signal | LMP1-induced NF-kappaB luciferase reporter cells, luminescence | inhibition, % at 12.5 µM | 350,000 tested, 0.69% active | AID 504558; in the data active means inhibition above about 41%;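 further: 0% = neutral control wells and 100% = reference inhibitor control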
# NSD2 HMT inh = blocks human histone methyltransferase NSD2; O96028; NSD2 peptide methylation, AlphaScreen, 120 min; inhibition, % at 12.5 µM; 310,000 tested, 0.54% active; in the data active means inhibition above about 50%
# Target sequence (O96028 whole entry, looked up): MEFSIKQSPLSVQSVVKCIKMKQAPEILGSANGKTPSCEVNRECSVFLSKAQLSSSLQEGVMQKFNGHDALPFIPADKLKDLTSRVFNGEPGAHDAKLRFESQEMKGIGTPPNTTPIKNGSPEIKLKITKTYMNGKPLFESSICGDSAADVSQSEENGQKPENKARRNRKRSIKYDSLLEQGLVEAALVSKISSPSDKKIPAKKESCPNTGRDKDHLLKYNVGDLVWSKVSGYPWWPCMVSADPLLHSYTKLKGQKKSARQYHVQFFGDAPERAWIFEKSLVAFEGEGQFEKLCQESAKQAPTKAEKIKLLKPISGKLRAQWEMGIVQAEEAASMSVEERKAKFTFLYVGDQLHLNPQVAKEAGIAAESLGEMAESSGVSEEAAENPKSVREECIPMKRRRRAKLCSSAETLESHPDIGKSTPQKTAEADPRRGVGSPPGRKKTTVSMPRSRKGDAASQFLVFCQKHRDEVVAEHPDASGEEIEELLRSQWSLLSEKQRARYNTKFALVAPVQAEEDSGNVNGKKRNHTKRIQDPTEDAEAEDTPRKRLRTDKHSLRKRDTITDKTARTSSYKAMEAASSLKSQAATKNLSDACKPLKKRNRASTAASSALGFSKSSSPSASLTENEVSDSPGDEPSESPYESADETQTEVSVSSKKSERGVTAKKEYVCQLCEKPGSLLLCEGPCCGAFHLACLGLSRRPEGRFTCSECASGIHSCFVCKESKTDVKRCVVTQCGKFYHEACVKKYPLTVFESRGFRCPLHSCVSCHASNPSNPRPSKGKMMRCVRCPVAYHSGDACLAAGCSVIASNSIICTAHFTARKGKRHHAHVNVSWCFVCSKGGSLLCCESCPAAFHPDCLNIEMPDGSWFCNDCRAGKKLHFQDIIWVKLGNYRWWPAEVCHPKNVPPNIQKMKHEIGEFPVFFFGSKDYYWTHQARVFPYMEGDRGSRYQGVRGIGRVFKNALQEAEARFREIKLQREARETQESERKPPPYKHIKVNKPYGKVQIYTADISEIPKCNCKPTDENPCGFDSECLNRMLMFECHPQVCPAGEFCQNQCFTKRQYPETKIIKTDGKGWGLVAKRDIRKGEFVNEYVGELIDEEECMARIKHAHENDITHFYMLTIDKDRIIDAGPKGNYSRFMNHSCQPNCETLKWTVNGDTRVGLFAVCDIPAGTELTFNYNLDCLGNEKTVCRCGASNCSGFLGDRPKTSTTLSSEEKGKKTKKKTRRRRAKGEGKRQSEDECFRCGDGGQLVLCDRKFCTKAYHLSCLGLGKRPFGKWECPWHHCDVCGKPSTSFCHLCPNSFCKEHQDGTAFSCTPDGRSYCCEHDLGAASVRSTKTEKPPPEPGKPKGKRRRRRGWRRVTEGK
# Env fusion inh = HIV envelope-mediated fusion inhibition | HeLa-JRFL Env/CEM21 cell fusion, luciferase | inhibition, % at 12.3 µM | 360,000 tested, 1.1% active | AID 651610;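 active means mean replicate inhibition score of at least 50 and every replicate individually at or above 50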;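 further: 0% = plate neutral controls and 100% = maraviroc near 300 nM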
# N-glyco inh = N-linked glycosylation inhibition. D54 ERlucT glycosylation luciferase reporter, 24 h; percent of 100 nM tunicamycin response. reporter increase, % at 12.5 µM. 360,000 tested, 0.23% active;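 active means mean luciferase reporter signal, scaled so untreated is 0 and the glycosylation-blocking control 100, at or above a set limit in every replicate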;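 further: luciferase carries N-glycosylation sites so blocking glycosylation raises the light; 0% = median of neutral control wells and 100% = median of 100 nM tunicamycin wells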
# Numbers without * were called inactive; u = inconclusive; x = not tested or not shown; [ ] = another dose, or the depositor's remark. This is a sample that favours compounds with a hit; in the whole collection about 2.8% have one here.
SMILES,Shn3 inh set2,PAX8 reporter,LMP1 NFkB inh,NSD2 HMT inh,Env fusion inh,N-glyco inh
C[C@H]1CN([C@@H](C)CO)C(=O)c2cccc(NC(=O)c3cnccn3)c2O[C@@H]1CN(C)Cc1ccc2c(c1)OCO2,x,-3.9,x,x,3.2[16.7 µM],x
C[C@H](CO)N1C[C@H](C)[C@@H](CN(C)C(=O)C2CCCCC2)OCCCC[C@H](C)Oc2ccc(NS(=O)(=O)c3ccc(Cl)cc3)cc2C1=O,x,87.7*,x,x,-179.2[16.7 µM],x
CC(C)NC(=O)Nc1ccc2c(c1)C(=O)N([C@H](C)CO)C[C@@H](C)[C@@H](CN(C)C(=O)Nc1ccc(C(F)(F)F)cc1)OCCCC[C@@H](C)O2,x,8.1,x,x,72.0*[16.7 µM],x
CN(C)c1cc(Nc2ccc(O)cc2)c([N+](=O)[O-])c2nonc12,12.2,-8.4,-2.6,0.2,15.6,1.2
OC(c1ccccc1)(C1CCCCC1)C(CN1CCOCC1)c1ccccc1 (stereo not given),-3.1,18.2,2.6,-4.1,32.9,-10.6
CC(=O)N(C)C[C@H]1Oc2ncc(-c3ccc(C)cc3)cc2C(=O)N([C@H](C)CO)C[C@H]1C,x,x,x,x,-4.3[16.7 µM],x
COc1ccccc1/C=C/CN1CCCC(CCC(=O)NCc2ccc(F)c(F)c2)C1 (stereo not given),6.9,24.5,-4.1,-1.5,63.4*,0.9
COc1ccc(CCC(C)NCc2ccc(Cl)c(Cl)c2)cc1 (stereo not given),-17.2,8.6,-0.2,-3.1,81.1*,2.6
CCCCCc1c(-c2ccccc2OC)ncn1CCc1ccccc1OC,x,99.4*,x,x,69.4*,x
CCOC(=O)C1C(=O)C=C(c2ccc(C)cc2)CC1c1ccco1 (stereo not given),-29.4,-39.4,47.7*,7.3,-24.7,-1.5
Cc1[nH]c2ccccc2c1/C=N/NC(=O)c1cc(-c2ccccc2)n[nH]1,-23.9,4.4,3.0,0.5,35.0,1.2
CCCNC(=O)[C@H]1[C@H](CO)[C@H]2Cn3c(ccc(C4=CCCC4)c3=O)[C@H]2N1CCC(F)(F)F,x,-1.8,x,x,x,x
COc1ccc(CN(C)C[C@H]2OCCCC[C@H](C)Oc3ccc(NS(=O)(=O)c4ccccc4)cc3C(=O)N([C@@H](C)CO)C[C@@H]2C)cc1,x,14.9,x,x,5.7[16.7 µM],x
C[C@H]1CN([C@@H](C)CO)C(=O)Cc2cc(NC(=O)CCC(F)(F)F)ccc2O[C@@H]1CN(C)C(=O)Nc1ccc(F)cc1,x,-18.2,x,x,x,x
Cc1ccc(S(=O)(=O)N2C[C@H]3[C@H]4C(=O)N(C5CCCCC5)C(=O)[C@H]4CC(=O)[C@H]3[C@@H]2c2ccccc2F)cc1,-0.8,20.3,x,x,64.5*,-3.3
CC(C)C[C@@]12C(=O)N(c3cccc(Cl)c3)C(=O)N1[C@H](c1ccc(F)cc1)[C@@H]1C(=O)N(C3CCCCC3)C(=O)[C@@H]12,0.3,7.3,0.6,x,15.3,-7.1
Cc1noc(C)c1NC(=O)Nc1ccc2c(c1)C(=O)N([C@@H](C)CO)C[C@@H](C)[C@H](CN(C)C(=O)Nc1ccc(F)cc1)O2,x,-6.4,x,x,14.2[16.7 µM],x
CCN(CC)c1ccc2c(C)c(Cl)c(=O)oc2c1,4.9,4.2,0.2,-10.2,1.9,0.7
CCn1c2ccccc2c2cc(C3C(C#N)=C(N)Oc4n[nH]c(COC)c43)ccc21 (stereo not given),0.7,x,92.2*,1.9,10.7,-5.6
O=C(C1CCOCC1)N1C[C@H]2[C@@H](c3ccccc31)[C@@H](CO)N2Cc1ccccc1Cl,x,-9.0,x,x,x,x
CCC(=O)N1C[C@@H](C)[C@@H](OC)CN(C)C(=O)c2cc(NC(=O)COC)ccc2OC[C@@H]1C,x,-11.3,x,x,x,x
OCc1nc2ccccc2n1Cc1ccc(Cl)cc1,14.1,2.2,-6.3,1.4,-10.2,-1.2
CCCCCCCCN1C(=O)[C@H](CC(=O)NCc2cccc3ccccc23)C[C@@]2(C(=O)OCC)CCCC=C12,x,21.3,x,x,75.8*,x
Cc1cccc(-c2nc(CSCC(=O)N3CCN(c4ccccn4)CC3)c(C)o2)c1,14.5,21.8,10.6,5.4,89.3*,-2.0
CCOC(=O)[C@@H]1[C@H]2COc3ccccc3[C@@H]2N2C(=O)N(c3cccc(Cl)c3)C(=O)[C@@]12C,14.7,9.6,-1.2,x,55.1*,-1.7
SMILES,Shn3 inh set2,PAX8 reporter,LMP1 NFkB inh,NSD2 HMT inh,Env fusion inh,N-glyco inh
CCc1nnc(NC(=O)c2nc(Cl)ccc2Cl)s1,-1.5,9.8,-6.2,-0.9,-25.5,-0.1
COc1ccccc1C(=O)N1C[C@H]2[C@@H](c3ccccc31)[C@H](CO)N2C(=O)Cc1cccnc1,x,-0.5,x,x,x,x
Nc1cc(-c2ccc(Br)cc2)nn1S(=O)(=O)c1ccccc1,14.0,6.2,1.2,x,u,-4.1
C[n+]1c2n(c3ccccc31)N=C(c1cc(C(C)(C)C)c(O)c(C(C)(C)C)c1)CS2,89.7*,92.4*,44.7*,-1.8,u,11.5
COc1ccc(CN(C)C[C@@H]2Oc3c(NS(=O)(=O)c4ccc(OC)cc4)cccc3C(=O)N([C@@H](C)CO)C[C@@H]2C)cc1,x,x,x,x,7.5[16.7 µM],x
CCOC(=O)N1CCC(n2c(SCC(=O)OCc3ccccc3)nc3ccsc3c2=O)CC1,9.1,x,-1.4,-6.8,96.5*,-1.6
C/C=C/c1cnc2c(c1)C(=O)N([C@@H](C)CO)C[C@H](C)[C@@H](CN(C)C(=O)NCCC)O2,x,x,x,x,-23.2[16.7 µM],x
C[C@H](CO)N1C[C@H](C)[C@H](CN(C)S(=O)(=O)c2cccs2)Oc2ccc(NC(=O)Nc3ccc4c(c3)OCO4)cc2CC1=O,1.5,34.0,0.9,x,98.9*,6.2
C[C@H](CO)N1C[C@H](C)[C@H](CN(C)S(=O)(=O)c2cccs2)Oc2ncccc2C1=O,x,-6.7,x,x,x,x
CCSc1nnc(NC(=O)CSc2nnc(-c3c[nH]c4ccccc34)n2CC)s1,4.3,23.3,85.2*,x,-2.3,4.7
Fc1ccc(-c2nnc(CN3CCN(c4ncc(C(F)(F)F)cc4Cl)CC3)o2)cc1,47.3,-0.1,-9.6,x,68.3*,-1.1
O=S(=O)([N-]c1nc2ccccc2nc1-n1cc[n+](Cc2ccccc2)c1)c1ccc(Br)cc1,16.4,2.1,x,4.5,-67.4,48.3*
Cc1cccc(C)c1NC(=O)CCCSc1nnc(-c2ccc(Cl)cc2)n1-c1ccccc1,30.5,14.2,-2.8,-1.2,78.8*,-0.3
CCCCCC(O)(c1ccc(OCC)cc1)C(CN1CCOCC1)c1ccccc1 (stereo not given),-0.9,25.0,4.5,-3.1,59.0*,-11.5
CCC(=O)N(C)C[C@@H]1Oc2ncc(-c3ccc(C(=O)N(C)C)cc3)cc2C(=O)N([C@H](C)CO)C[C@H]1C,x,x,x,x,1.5[16.7 µM],x
C[C@@H]1CN([C@@H](C)CO)C(=O)CCCn2cc(nn2)CO[C@H]1CN(C)Cc1ccc(O)cc1,x,-0.9,x,x,x,x
COc1ccc(CN2C[C@H](O)COC[C@@H]3O[C@@H](CC(=O)N4CCc5ccccc5C4)CC[C@H]32)cc1,x,26.8,x,x,x,x
COc1ccccc1S(=O)(=O)N[C@@H]1CC[C@H](CC(=O)N2CCCCC2)O[C@H]1CO,x,-2.7,x,x,-6.6[16.7 µM],x
CCCNC(=O)N[C@@H]1CC[C@@H](CC(=O)NC2CCC2)O[C@@H]1CO,x,-5.0,x,x,2.7[16.7 µM],x
